Out of some 370,000 compounds screened, about 400 (0.11%) were called active. The sample as a whole holds a higher share of actives than the screen did. A number with no mark means an inactive call.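 Rule for the calls: active = activation at 10 µM reaching about 35% in either raw or pattern-adjusted values (limit read from the data); inactive = the rest.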

Sequence of Atrial natriuretic peptide receptor 2 (Homo sapiens) (P20594 whole entry, looked up): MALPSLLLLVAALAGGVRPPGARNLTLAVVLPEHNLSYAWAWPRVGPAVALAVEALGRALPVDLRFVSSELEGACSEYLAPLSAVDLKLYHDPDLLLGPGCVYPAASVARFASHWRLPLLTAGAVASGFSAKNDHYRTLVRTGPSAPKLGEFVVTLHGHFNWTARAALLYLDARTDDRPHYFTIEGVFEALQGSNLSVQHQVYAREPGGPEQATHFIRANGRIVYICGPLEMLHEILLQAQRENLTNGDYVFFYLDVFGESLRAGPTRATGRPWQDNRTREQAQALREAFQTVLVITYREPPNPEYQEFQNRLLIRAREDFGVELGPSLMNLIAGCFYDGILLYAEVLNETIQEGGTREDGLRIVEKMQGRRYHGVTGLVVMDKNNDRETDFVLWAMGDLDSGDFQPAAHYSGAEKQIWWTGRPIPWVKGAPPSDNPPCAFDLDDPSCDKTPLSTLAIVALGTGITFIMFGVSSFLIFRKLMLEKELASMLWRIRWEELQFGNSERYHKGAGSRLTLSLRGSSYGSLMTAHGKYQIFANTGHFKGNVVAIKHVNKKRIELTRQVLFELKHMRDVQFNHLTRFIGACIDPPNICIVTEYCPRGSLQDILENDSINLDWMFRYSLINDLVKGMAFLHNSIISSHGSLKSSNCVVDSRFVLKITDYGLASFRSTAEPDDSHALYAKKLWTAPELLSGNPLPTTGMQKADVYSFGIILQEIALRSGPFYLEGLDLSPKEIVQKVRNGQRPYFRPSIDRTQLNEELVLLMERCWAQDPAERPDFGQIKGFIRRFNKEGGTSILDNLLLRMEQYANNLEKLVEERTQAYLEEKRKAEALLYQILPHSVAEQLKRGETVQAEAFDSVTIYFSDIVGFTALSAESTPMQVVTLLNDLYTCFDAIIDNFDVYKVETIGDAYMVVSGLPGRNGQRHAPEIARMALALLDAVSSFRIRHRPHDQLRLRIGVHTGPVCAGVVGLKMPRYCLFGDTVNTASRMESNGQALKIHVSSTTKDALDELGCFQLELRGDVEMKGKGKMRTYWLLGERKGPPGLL

The experiment has as its target Atrial natriuretic peptide receptor 2 (Homo sapiens) (UniProt P20594). Nature of the experiment: GC-B stimulated cGMP production enhancers – HEK293 GC-B cells, cGMP TR-FRET, EC30 CNP, primary screen (AID 1920062). The following applies: at 10 µM, hits give high values, 0% at EC30 CNP, 100% saturating CNP. On the technique in general: Time-resolved FRET reads energy transfer from a long-lived donor to a nearby acceptor.
For the compound `O=C(CSc1n[nH]c(=O)n1-c1ccccc1)Nc1ccccc1C(F)(F)F`, the activation was -2.36%.
For `CC(=O)Nc1ccc(/C(C)=N/NC(=O)CN(c2ccccc2Br)S(C)(=O)=O)cc1` the value was 1.02%; for `COC(=O)[C@]1(Cc2ccccc2)N[C@H](CN(C)S(=O)(=O)c2ccc(F)cc2)[C@@H]2C(=O)N(Cc3ccccc3)C(=O)[C@@H]21`, -3.49%.
Then `C[C@@H]1COc2cccc(N3CCCC3)c2S(=O)(=O)N1C`, with 0.41%; and `COc1ccccc1NC(=O)CSc1nnc(Cn2nnc(-c3ccccc3)n2)n1-c1ccccc1`, with -7.79%.
Turning to `O=C(Nc1ccccc1Cl)NC1(C(=O)N2CCOCC2)CCCCC1`, the activation is 0.64%.
Then `CC(Oc1ccc(F)cc1F)C(=O)/C=C/N(C)C` (stereo not drawn), with 1.84%.
For `O=C1Nc2ccccc2NC(c2ccc3c(c2)OCO3)=C1N(Cc1ccc(F)cc1)C(=O)c1ccco1` the value was -16.8%; for `COC(=O)[C@@]12CCCCC3=C1N(CCC3)C(=O)[C@H]2CC(=O)NCc1cccc2ccccc12`, -3.99%.
Then `CC(=O)C1(C(=O)Nc2nccs2)CC(c2ccccc2C(F)(F)F)=NO1` (stereo not drawn), with 1.69%.
In the case of `CCCCn1c(N)c(N2CCOCC2)c(=O)n(CC(=O)NCCc2ccccc2)c1=O`, the activation was 0.41%.
For `COC(=O)[C@@H]1C[C@@]2(O)[C@@H](O)[C@@H](O)[C@@H](O)C[C@H]2N1Cc1ccc(C)s1` the value was -2.84%; for `O=C(CC1CCCCC1)NCc1ccccc1`, 0.16%; for `NC(=O)C[n+]1cccc(C(N)=O)c1`, -0.67%.
Then `COC(=O)CN(c1cccc(C(C)=O)c1)S(C)(=O)=O`, with -0.3%; and `Cc1cccc(N(C(=O)Cc2cccs2)C(C(=O)NCc2ccco2)c2ccncc2)c1` (stereo not drawn), with -16%.
For `CN(C)C(=O)c1cccc(-c2cnc3sc(NCc4ccc5c(c4)OCO5)nn23)c1` the value was 43% (active).
On to `CCCCn1c(N)c(N(CC(C)C)C(=O)c2cccc(S(=O)(=O)N3CCN(C(C)=O)CC3)c2)c(=O)[nH]c1=O`, for which the activation was 4.82%.
Take `CCN(C(=O)COC(=O)c1c(NC(C)=O)sc(C)c1C)C1CCS(=O)(=O)C1` (stereo not drawn): the activation is -6.94%.
Then `O=C(CCCN1C(=O)C2C3C=CC(C3)C2C1=O)N1CCN(c2ccccc2)CC1` (stereo not drawn), with 6.38%; and `COc1cc(/C=C2/C(=O)ON=C2C)ccc1OCc1cccc(F)c1`, with 38.1% (active); and `Nc1c(C(=O)NCc2ccccc2)sc2nc3c(cc12)C(=O)CCC3`, with 41.5% (active).
For `CCCc1nn(C)c2c(=O)[nH]c(-c3cc(S(N)(=O)=O)ccc3OCC)nc12`, the activation was 55% (active).
Then `CCN(CC)C(=O)C(=O)c1cn(CC(=O)NCc2ccc3c(c2)OCO3)c2ccccc12`, with -1.28%; and `CC(NCc1nc2ccccc2n1C)C12CC3CC(CC(C3)C1)C2` (stereo not drawn), with -3.22%; and `CCCCCN(C(=O)NC(=O)Nc1ccccc1OC)S(C)(=O)=O`, with 0.44%.
As for `O/N=C(\c1ccc2c(c1)OCCO2)C1CCCCC1`, the activation was 0.81%.
For `CCCCc1ccc(S(N)(=O)=O)cc1` the value was 1.33%.
Then `CC1(C)O[C@@H]2[C@H](O1)[C@@H](COS(=O)(=O)O)O[C@H]2n1cnc2c(=O)[nH]cnc21`, with 9.84%; and `O=C(Oc1ccc(C(=S)N2CCOCC2)cc1)c1ccc(F)cc1`, with -0.5%; and `COc1cc(CCC(=O)N2CCN(c3ccccc3Cl)CC2)cc(OC)c1OC`, with -3.86%.
Turning to `Cc1ccccc1NC(=O)COC(=O)c1ccc(Sc2ncn[nH]2)c([N+](=O)[O-])c1`, the activation was -1.97%.
As to `COC(=O)c1cc(S(=O)(=O)N2CCN(C(=O)C3CCCO3)CC2)cn1C` (stereo not drawn), the activation is -2.49%.
For `Cc1ccc(CN(N=Nc2nonc2N)c2nonc2N)c(C)c1` the value was 42.7% (active).
As to `O=C1OCC2=C1C(c1ccccc1)CC(=O)N2c1cccc(F)c1` (stereo not drawn), the activation was 3.79%.
`O=C(NCc1ccc2c(c1)OCO2)c1sccc1Br`: the activation is 8.92%.
Then `O=C(Cc1ccc(-n2c(=O)c3sccc3n(Cc3ccc(F)cc3)c2=O)cc1)NCc1ccco1`, with 6.68%; and `COC(=O)c1ccc2nc(C3CCCCC3)c(Cc3cccc(F)c3)n2c1`, with 3.29%; and `CCN(CC(=O)NCCCN1CCOCC1)S(=O)(=O)c1cc(Cl)ccc1Cl`, with -0.24%.
Then `O=C1CCC(=O)N(c2ccccc2)N1`, with 0.63%.
In the case of `CCn1c(CNC(=O)c2ccccc2)nnc1SCC(=O)N1CCN(c2ccccc2)CC1`, the activation was 1.17%.
For `CCc1nn(CCCC(=O)NC(C)c2ccccc2)c(=O)c2cc3occc3n12` (stereo not drawn) the value was -9.68%; for `Cn1c(=O)c2c(SCC(=O)NCC3CCCO3)nc(CC(C)(C)C)nc2n(C)c1=O` (stereo not drawn), 4.44%; for `Cn1c(=O)c2c(nc(N/N=C/c3cccs3)n2Cc2ccc(Br)cc2)n(C)c1=O`, 23.1%.
For the compound `COc1ccc(-n2c(SCC(=O)Nc3ccc4c(c3)OCCO4)nnc2-c2ccc(Cl)cc2)cc1`, the activation is -4.33%.
For `CCC(C)(C)NC(=O)C(c1cccc(OC)c1OC)N(CC(C)C)C(=O)CCC(=O)Nc1cc(C)on1` (stereo not drawn) the value was -7.74%; for `CC1=NN(/C(=N\c2nnc(C)s2)Nc2ccccc2)[C@H](c2ccc(C)cc2)S1`, -13.9%.
As for `COc1ccc(S(=O)(=O)N2CCOCC2)cc1NC(=O)CSc1cc(C)ccc1C`, the activation was -3.41%.
As to `COc1ccccc1C(=O)C(O)c1ccccc1OC` (stereo not drawn), the activation was 4.06%.
For `CCOC(=O)C1(Cc2ccccc2C)CCCN(C(=O)CN2C(=O)CSC2=O)C1` (stereo not drawn) the value was 1.31%; for `CCn1c(/C=C/Nc2ccccc2)[n+](CC)c2ccc(C(=O)OCC(F)(F)F)cc21`, -2.59%; for `CCN(C(=O)COC(=O)c1ccc(COc2ccc3c(C)cc(=O)oc3c2)cc1)C1CCS(=O)(=O)C1` (stereo not drawn), -1.49%.
On to `CCCC(c1nnnn1C(C)(C)C)N1CCN(Cc2ccccc2)CC1` (stereo not drawn), for which the activation is -1.17%.
For `COc1ccc(S(=O)(=O)N2CCOCC2)cc1NC(=O)CSc1nnc(NC2CC2)s1` the value was 56.9% (active).
Consider `CC(C)COC(=O)c1ccc(NC(=O)C2C3C=CC(C3)C2C(=O)O)cc1` (stereo not drawn), for which the activation is 6.16%.
For `Cc1ccsc1C(=O)NCCc1ccco1` the value was 1.1%; for `N#CC1(NC(=O)COc2ccc3oc4ccccc4c3c2)CCCCC1`, -3.84%; for `CC(=O)Nc1cccc(-c2cc(NC(C)=O)c3ncc(-c4ccccc4)n3c2)c1`, 5.87%.

The values are drawn from PubChem BioAssay AID1920062 (Sanford-Burnham Center for Chemical Genomics, 2024).
